Laboratory results as given in PubChem BioAssay (NCI).
Several values for one entry are separate records, joined by “and”; a condition that tells them apart may be missing. Equal entries are not always repeated. Compounds without any hit were thinned out: in the full panel of roughly 83,000, 20% have a hit.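 96-well plates, one dose, 48 hours. Percent growth reported; active if below 10.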 Activity calls are given as the source filed them.

Experiments:
Experiment in all cases: NCI-60 one-dose screen, 48 h (100 = growth as untreated, 0 = no growth, -100 = all killed)
Details in all cases: 10 µM unless noted
NCI-H23 lung = test system: NCI-H23 lung
NCI-H226 lung = test system: NCI-H226 lung
NCI-H322M lung = test system: NCI-H322M lung
HOP-62 NSCLC = test system: HOP-62 NSCLC
NCI-H460 lung = test system: NCI-H460 lung
HOP-92 NSCLC = test system: HOP-92 NSCLC
NCI-H522 lung = test system: NCI-H522 lung
A549/ATCC NSCLC = test system: A549/ATCC NSCLC
786-0 renal = test system: 786-0 renal
COLO 205 colon = test system: COLO 205 colon
DU-145 prostate = test system: DU-145 prostate
K-562 leukemia = test system: K-562 leukemia
MALME-3M melanoma = test system: MALME-3M melanoma
MDA-MB-231 breast = test system: MDA-MB-231 breast
RXF 393 renal = test system: RXF 393 renal
SF-268 CNS = test system: SF-268 CNS
SF-295 CNS = test system: SF-295 CNS
SF-539 CNS = test system: SF-539 CNS
UACC-257 melanoma = test system: UACC-257 melanoma
M14 melanoma = test system: M14 melanoma

Measured: growth

Cc1cc(N(CCCl)CCCl)ccc1C=Nc1ccc(-c2csc(-c3ccccc3)n2)cc1
inactive: NCI-H23 lung 66.6% | NCI-H226 lung 58.5% | NCI-H322M lung 117% | HOP-62 NSCLC 79.3% | NCI-H460 lung 33.1% | HOP-92 NSCLC 59.4% | NCI-H522 lung 102% | A549/ATCC NSCLC 67.2% | 786-0 renal 59.2% | COLO 205 colon 88.9% | DU-145 prostate 68.3% | K-562 leukemia 80.4% | MALME-3M melanoma 115% | MDA-MB-231 breast 90.3% | RXF 393 renal 90.1% | SF-268 CNS 66.7% | SF-295 CNS 66.2% | SF-539 CNS 74.4% | UACC-257 melanoma 86.5% | M14 melanoma 92.6%

COc1ccc(/C=C(/C)[N+](=O)[O-])cc1OC
inactive: NCI-H23 lung 62.2% and 58.1% | NCI-H226 lung 88.7% and 79.2% | NCI-H322M lung 48% and 94.5% | HOP-62 NSCLC 48.3% | NCI-H460 lung 34.2% and 22.9% | A549/ATCC NSCLC 53.7% and 52.9% | DU-145 prostate 22.3% and 13.5% | MDA-MB-231 breast 11.3% and 28.8% | SF-295 CNS 98.6% and 104% | SF-539 CNS 15.1%
3.01% (active) and 44.6% (inactive): SF-268 CNS
active: HOP-92 NSCLC -6.58% and -11.5% | NCI-H522 lung -88.2% and -73.2% | 786-0 renal -53.1% and -23.3% | COLO 205 colon -69.3% and -76.2% | K-562 leukemia 7.3% and 5.18% | MALME-3M melanoma -22.6% and -51.7% | RXF 393 renal -91.1% and -95.7% | UACC-257 melanoma -88.6% and -67.5% | M14 melanoma -52.6% and -61.6%

O=CC1(c2ccccc2)CCN(Cc2ccccc2)CC1
inactive: NCI-H23 lung 101% | NCI-H226 lung 98.2% | NCI-H322M lung 105% | HOP-62 NSCLC 112% | NCI-H460 lung 110% | HOP-92 NSCLC 97.3% | NCI-H522 lung 105% | A549/ATCC NSCLC 95.4% | 786-0 renal 108% | COLO 205 colon 109% | DU-145 prostate 106% | K-562 leukemia 105% | MALME-3M melanoma 105% | MDA-MB-231 breast 104% | RXF 393 renal 115% | SF-268 CNS 99.6% | SF-295 CNS 99% | SF-539 CNS 106% | UACC-257 melanoma 99.5% | M14 melanoma 98.8%

C(=NC1CCCCC1)=NC1CCCCC1
inactive: NCI-H23 lung 106% and 31.1% | NCI-H226 lung 103% and 57% | NCI-H322M lung 117% and 99.1% | HOP-62 NSCLC 109% and 86.8% | NCI-H460 lung 107% and 100% | HOP-92 NSCLC 92.8% and 62.3% | NCI-H522 lung 91.8% and 85.2% | A549/ATCC NSCLC 111% and 87% | 786-0 renal 104% and 87.1% | COLO 205 colon 115% and 88.6% | DU-145 prostate 107% and 97.9% | K-562 leukemia 97.8% and 69% | MALME-3M melanoma 108% and 53.2% | MDA-MB-231 breast 97.2% and 88.3% | RXF 393 renal 109% and 94.6% | SF-268 CNS 108% and 88.2% | SF-295 CNS 87% | SF-539 CNS 101% and 97.7% | UACC-257 melanoma 133% and 44.3% | M14 melanoma 115% and 87.1%

COc1ccc(CN)cc1OC
inactive: NCI-H23 lung 101% and 104% | NCI-H226 lung 113% and 105% | NCI-H322M lung 135% and 96.9% | HOP-62 NSCLC 107% and 101% | NCI-H460 lung 124% and 102% | HOP-92 NSCLC 108% | NCI-H522 lung 107% and 98.5% | A549/ATCC NSCLC 108% and 102% | 786-0 renal 105% and 101% | COLO 205 colon 122% and 109% | DU-145 prostate 111% and 106% | K-562 leukemia 131% | MALME-3M melanoma 96.8% | MDA-MB-231 breast 109% and 107% | RXF 393 renal 126% | SF-268 CNS 108% and 98.9% | SF-295 CNS 104% | SF-539 CNS 105% and 99.3% | UACC-257 melanoma 106% and 101% | M14 melanoma 110% and 98.7%

C[C@]12CCc3sc(Nc4ccc(O)cc4)nc3C1=CC[C@@H]1[C@@H]2CC[C@]2(C)C(=O)CC[C@@H]12
inactive: NCI-H23 lung 70.2% | NCI-H226 lung 103% | NCI-H322M lung 93.4% | HOP-62 NSCLC 92.7% | NCI-H460 lung 65.6% | HOP-92 NSCLC 126% | A549/ATCC NSCLC 79.3% | COLO 205 colon 38.5% | DU-145 prostate 10.4% | K-562 leukemia 10.8% | MALME-3M melanoma 29.7% | MDA-MB-231 breast 35.3% | SF-268 CNS 58.3% | SF-295 CNS 52.5% | UACC-257 melanoma 73.4% | M14 melanoma 58.1%
active: NCI-H522 lung -55.2% | 786-0 renal -3.03% | RXF 393 renal -16.2% | SF-539 CNS -3.84%

CC[CH2][Sn]([Cl])([Cl])[CH2]CC.Oc1ccccc1C=NCCN=Cc1ccccc1O
active: NCI-H522 lung -87.6% and -83.2% | K-562 leukemia 4.37% and -23.9% | MALME-3M melanoma 4.96% and -43.8%
51.4% (inactive) and 5.28% (active): UACC-257 melanoma
50.6% (inactive) and -12.1% (active): COLO 205 colon
inactive: NCI-H23 lung 56.4% and 34.2% | NCI-H226 lung 11% and 17.4% | NCI-H322M lung 105% and 92.4% | HOP-62 NSCLC 103% and 83.8% | NCI-H460 lung 110% and 90.5% | HOP-92 NSCLC 40% and 29.2% | A549/ATCC NSCLC 103% and 92.3% | 786-0 renal 65.2% and 59.1% | DU-145 prostate 81.3% and 76.9% | MDA-MB-231 breast 38.7% and 28.5% | SF-268 CNS 49.7% and 20.3% | SF-295 CNS 93.2% | SF-539 CNS 59.9% and 37.8% | M14 melanoma 69.6% and 39%
51.7% (inactive) and 1.58% (active): RXF 393 renal

S=P(SP(=S)(c1ccccc1)c1ccccc1)(c1ccccc1)c1ccccc1
inactive: NCI-H23 lung 99% | NCI-H226 lung 96.6% | NCI-H322M lung 107% | HOP-62 NSCLC 111% | NCI-H460 lung 107% | HOP-92 NSCLC 86.7% | NCI-H522 lung 88.5% | A549/ATCC NSCLC 106% | 786-0 renal 110% | COLO 205 colon 118% | DU-145 prostate 106% | K-562 leukemia 97% | MALME-3M melanoma 96.5% | MDA-MB-231 breast 94.1% | RXF 393 renal 97.1% | SF-268 CNS 95.8% | SF-295 CNS 92.5% | SF-539 CNS 103% | UACC-257 melanoma 104% | M14 melanoma 101%

O=C(O)c1cc([N+](=O)[O-])cc([N+](=O)[O-])c1
inactive: NCI-H23 lung 107% | NCI-H226 lung 97% | NCI-H322M lung 105% | HOP-62 NSCLC 85.6% | NCI-H460 lung 106% | HOP-92 NSCLC 88.2% | NCI-H522 lung 67.9% | A549/ATCC NSCLC 79.6% | 786-0 renal 97.9% | COLO 205 colon 118% | DU-145 prostate 109% | K-562 leukemia 116% | MALME-3M melanoma 109% | MDA-MB-231 breast 120% | SF-268 CNS 97% | SF-295 CNS 101% | SF-539 CNS 104% | UACC-257 melanoma 61.8% | M14 melanoma 95.9%

CC[C@@H](C)C(=O)O[C@H]1[C@H](O)[C@H]2[C@@H](CN3C[C@@H](C)CC[C@H]3[C@@]2(C)O)[C@@H]2C[C@]34O[C@]5(O)[C@@H](OC(=O)[C@@](C)(O)CC)CC[C@@]3(C)[C@@H]5[C@@H](OC(C)=O)[C@@H](OC(C)=O)[C@H]4[C@@]21O
inactive: NCI-H23 lung 99.1% | NCI-H226 lung 81.2% | NCI-H322M lung 106% | HOP-62 NSCLC 82.8% | NCI-H460 lung 111% | HOP-92 NSCLC 90% | NCI-H522 lung 100% | A549/ATCC NSCLC 70.5% | 786-0 renal 101% | COLO 205 colon 92.1% | DU-145 prostate 107% | K-562 leukemia 83.9% | MALME-3M melanoma 103% | MDA-MB-231 breast 94.2% | RXF 393 renal 94.5% | SF-268 CNS 102% | SF-295 CNS 97.2% | SF-539 CNS 100% | M14 melanoma 95.6%

C[C@]12CC[C@H]3[C@@H](C[C@@H]4SC(Nc5cccc(F)c5)=N[C@@]45CC(=O)CC[C@]35C)[C@@H]1CCC2=O
inactive: NCI-H23 lung 55.1% | NCI-H226 lung 71.9% | NCI-H322M lung 55.8% | HOP-62 NSCLC 20.4% | NCI-H460 lung 52% | HOP-92 NSCLC 68.9% | A549/ATCC NSCLC 35.4% | COLO 205 colon 47.6% | DU-145 prostate 17.2% | MALME-3M melanoma 22.8% | MDA-MB-231 breast 38.2% | SF-268 CNS 55.7% | UACC-257 melanoma 73% | M14 melanoma 44.8%
active: NCI-H522 lung -43.7% | 786-0 renal -13.9% | K-562 leukemia -0.515% | RXF 393 renal -28.4% | SF-295 CNS -18.8% | SF-539 CNS -5.93%

CCCCn1c(=O)c(C(=O)NCc2ccccc2Cl)c(O)c2ccccc21
inactive: NCI-H23 lung 54.1% | NCI-H226 lung 63% | NCI-H322M lung 75.2% | HOP-62 NSCLC 76.9% | NCI-H460 lung 67.6% | HOP-92 NSCLC 66.9% | NCI-H522 lung 73.4% | A549/ATCC NSCLC 58% | 786-0 renal 52.2% | COLO 205 colon 92.8% | DU-145 prostate 84.6% | K-562 leukemia 42.3% | MALME-3M melanoma 98% | MDA-MB-231 breast 88.7% | RXF 393 renal 87.7% | SF-268 CNS 80.8% | SF-295 CNS 51.8% | SF-539 CNS 97.4% | UACC-257 melanoma 80.9% | M14 melanoma 59.4%
